# Laboratory results reported in PubChem BioAssay (Tox21).
# A number with no mark means an inactive call. Results filed as inconclusive are left out. Entries that show only a call come without a potency. Activity calls are given as the source filed them. Unless noted, calls come from the whole dose curve; as a rule, active = well fitted curve in the direction sought with a large enough effect in the repeat runs; inconclusive = weak or mixed curves; inactive = no such curve, though single readings can be large; an effect the other way counts as inactive or inconclusive.
# Key:
# [1] = biological target: Progesterone receptor (Homo sapiens) (UniProt P06401); experiment: qHTS assay to identify small molecule agonists of the progesterone receptor (PR) signaling pathway (AID 1346784; calls by dose curve; note: nearly all actives have a fitted effect of over 30% in size)
# Sequence of Progesterone receptor (Homo sapiens) (P06401 whole entry, looked up): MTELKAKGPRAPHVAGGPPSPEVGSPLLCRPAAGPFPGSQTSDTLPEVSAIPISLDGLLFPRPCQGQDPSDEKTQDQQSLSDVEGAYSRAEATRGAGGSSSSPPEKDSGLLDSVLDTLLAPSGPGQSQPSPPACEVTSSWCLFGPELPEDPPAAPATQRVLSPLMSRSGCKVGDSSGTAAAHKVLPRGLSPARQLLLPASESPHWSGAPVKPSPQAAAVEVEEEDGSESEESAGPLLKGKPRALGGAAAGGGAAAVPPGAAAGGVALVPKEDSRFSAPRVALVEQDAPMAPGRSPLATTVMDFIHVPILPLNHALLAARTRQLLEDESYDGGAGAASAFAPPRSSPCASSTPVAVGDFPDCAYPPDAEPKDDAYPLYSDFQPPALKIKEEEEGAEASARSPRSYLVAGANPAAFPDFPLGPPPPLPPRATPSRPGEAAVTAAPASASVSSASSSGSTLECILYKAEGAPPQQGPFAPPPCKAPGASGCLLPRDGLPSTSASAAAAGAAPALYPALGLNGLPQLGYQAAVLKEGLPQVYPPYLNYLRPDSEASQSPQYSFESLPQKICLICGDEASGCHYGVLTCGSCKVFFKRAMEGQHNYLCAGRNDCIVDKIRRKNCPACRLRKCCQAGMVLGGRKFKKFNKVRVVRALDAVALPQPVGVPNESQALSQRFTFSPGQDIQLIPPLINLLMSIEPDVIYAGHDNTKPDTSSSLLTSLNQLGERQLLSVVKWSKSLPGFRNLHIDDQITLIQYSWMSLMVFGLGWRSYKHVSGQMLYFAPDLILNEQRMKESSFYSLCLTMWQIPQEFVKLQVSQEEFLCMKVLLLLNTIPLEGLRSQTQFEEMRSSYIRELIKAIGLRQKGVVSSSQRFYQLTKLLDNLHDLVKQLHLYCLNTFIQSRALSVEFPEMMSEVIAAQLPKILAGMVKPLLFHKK
# Outline: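 PR-UAS-bla HEK 293T cells carrying a UAS-driven beta-lactamase reporter were seeded in medium with 2% charcoal-stripped FBS, preincubated 6 hr at 37C, then exposed to compounds in DMSO for 16 hr; agonism was read by LiveBLAzer B/G FRET fluorescence.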
# [2] = biological target: Progesterone receptor (Homo sapiens) (UniProt P06401); experiment: qHTS assay to identify small molecule antagonists of the progesterone receptor (PR) signaling pathway (AID 1346795; active = well fitted inhibition curve with a large enough effect in the signal ratio in the repeat runs, not every such curve was filed as active; the % refers to the signal ratio)
# Outline: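 PR-UAS-bla HEK293T cells carrying a UAS-driven beta-lactamase reporter were plated in medium with 2% charcoal-stripped FBS and rested 6 hr at 37C. Compounds were added with 1 nM R5020 (final) for 16 hr, then FRET substrate loaded 2 hr at room temperature.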
# [3] = qHTS assay to identify small molecule antagonists of the progesterone receptor (PR) signaling pathway - cell viability counter screen (AID 1346798); note: nearly all actives have a fitted effect of over 50% in size; note: potency is the fitted concentration of half-maximal effect
# Outline: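 PR-UAS-bla HEK293T cells in medium with 2% charcoal-stripped FBS were treated with compounds plus R5020 for 16 hr at 37C. Cell viability was then read by CellTiter-Glo luminescence after 30 min at room temperature in the same wells.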
# [4] = qHTS assay to identify small molecule agonists of the progesterone receptor (PR) signaling pathway - cell viability counter screen (AID 1346799; calls by dose curve; note: nearly all actives have a fitted effect of over 45% in size; note: potency is the fitted concentration of half-maximal effect)
# Outline: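 PR-UAS-bla HEK293T cells, 3,000 per well in medium with 2% charcoal-stripped FBS, were preincubated 6 hr at 37C, then exposed to compounds for 16 hr; viability was read as CellTiter-Glo luminescence after 30 min at room temperature.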
# [5] = qHTS assay to identify small molecule antagonists of the TGF-beta/Smad signaling pathway - cell viability counter screen (AID 1346824); note: nearly all actives have a fitted effect of over 50% in size; note: potency is the fitted concentration of half-maximal effect
# Outline: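 Cytotoxicity counter-screen run in the same wells as the beta-lactamase Smad reporter read: CellTiter-Glo luminescence after 30 min at room temperature. HEK 293T SBE-bla cells had 5 hr compound exposure at 37 C with TGF-beta1 (0.25 ng/mL stock).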
# [6] = qHTS assay to identify small molecule agonists of the TGF-beta/Smad signaling pathway - cell viability counter screen (AID 1346829); note: top concentration of the series differs between compounds; nearly all actives have a fitted effect of over 45% in size
# Outline: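 In parallel with the Smad reporter read, viability of HEK 293T cells stably carrying SBE-bla is quantified by ATP luminescence following 5 hr compound treatment.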
# [7] = qHTS assay to identify small molecule agonists of the TGF-beta/Smad signaling pathway (AID 1346859; active = well fitted activation curve with a large enough effect in the signal ratio in the repeat runs, not every such curve was filed as active; the % refers to the signal ratio; note: series mostly up to about 77 µM)
# Outline: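 HEK 293T cells stably carrying a beta-lactamase reporter driven by the Smad binding element were seeded overnight, exposed to DMSO-dissolved compounds for 5 hr at 37 C, 5% CO2, then loaded with FRET substrate for 2 hr at room temperature.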
# [8] = biological target: Thyrotropin-releasing hormone receptor (Homo sapiens) (UniProt P34981); experiment: qHTS assay to identify small molecule antagonists of the thyrotropin-releasing hormone receptor (TRHR) signaling pathway (AID 1346877; active = well fitted inhibition curve with a large enough effect in the repeat runs, not every such curve was filed as active; note: series mostly up to about 51 µM)
# Sequence of Thyrotropin-releasing hormone receptor (Homo sapiens) (P34981 whole entry, looked up): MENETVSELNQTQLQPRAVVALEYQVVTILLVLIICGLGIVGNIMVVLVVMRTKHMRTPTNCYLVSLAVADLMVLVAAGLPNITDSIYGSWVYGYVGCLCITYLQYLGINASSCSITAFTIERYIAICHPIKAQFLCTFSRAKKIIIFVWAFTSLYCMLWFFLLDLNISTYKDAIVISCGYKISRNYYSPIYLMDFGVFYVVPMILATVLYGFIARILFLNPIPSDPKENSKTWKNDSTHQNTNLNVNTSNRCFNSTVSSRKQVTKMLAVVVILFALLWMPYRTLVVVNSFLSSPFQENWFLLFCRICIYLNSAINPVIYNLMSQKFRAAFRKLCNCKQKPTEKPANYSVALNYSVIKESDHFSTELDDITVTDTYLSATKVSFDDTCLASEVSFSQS
# Outline: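 TRHR-expressing HEK293 cells were seeded, cultured 18 h at 37 °C, then loaded with calcium dye for 2 h. Compounds were pre-incubated 5 min at room temperature before 1 nM TRH (final) was added, and kinetic fluorescence was recorded for 3 min.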
# [9] = biological target: Thyrotropin-releasing hormone receptor (Homo sapiens) (UniProt P34981); experiment: qHTS assay to identify small molecule agonists of the thyrotropin-releasing hormone receptor (TRHR) signaling pathway (AID 1346891; calls by dose curve; note: series mostly up to about 58 µM)
# Outline: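 TRHR-expressing HEK293 cells were plated 18 h at 37 °C/5% CO2, loaded with calcium dye 2 h at 37 °C, then given compound in DMSO; fluorescence was read kinetically for 3 min at 1 s intervals.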
# [10] = Human pregnane X receptor (PXR) small molecule agonists, qHTS cell viability counter screen (AID 1346977); note: nearly all actives have a fitted effect of over 50% in size
# Outline: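 PXR-Luc HepG2 cells in medium with 5% charcoal-stripped FBS were pre-incubated 5hr, then exposed to compounds for 24hr at 37C. Viability was read in the same wells by CellTiter-Fluor fluorescence, reagent added after 23hr with a 1hr incubation.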
# [11] = Caspase-3/7 induction in HepG2 cells by small molecules, qHTS assay (AID 1346978); note: nearly all actives have a fitted effect of over 15% in size
# Outline: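 Caspase-3/7 induction was measured by Caspase-Glo 3/7 luminescence (30 min, room temperature) after a 17 hr compound exposure of wild-type HepG2 cells seeded at 2,000 per well and pre-incubated 5 hr.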
# [12] = Caspase-3/7 induction in CHO-K1 cells by small molecules, qHTS cell viability counter screen (AID 1346979); note: nearly all actives have a fitted effect of over 35% in size; note: potency is the fitted concentration of half-maximal effect
# Outline: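 Wild-type CHO-K1 cells were seeded at 1,500 per well, rested 5hr at 37 C, then exposed to compounds in DMSO. After 16hr, CellTiter-Fluor reagent was added and fluorescence read 1hr later as the viability measure.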
# [13] = Caspase-3/7 induction in CHO-K1 cells by small molecules, qHTS assay (AID 1346980); note: nearly all actives have a fitted effect of over 15% in size
# Outline: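 Luminescent Caspase-Glo 3/7 read (30min, room temperature) quantified apoptosis induction. Cells were wild-type CHO-K1, treated with compound for 17hr at 37 C and 5% CO2.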
# [14] = Caspase-3/7 induction in HepG2 cells by small molecules, qHTS cell viability counter screen (AID 1346981); note: nearly all actives have a fitted effect of over 30% in size; note: potency is the fitted concentration of half-maximal effect
# Outline: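 Wild-type HepG2 cells (2,000/well) were allowed to settle for 5 hr at 37 C, 5% CO2, then dosed with compounds in DMSO by pin transfer. After 16 hr at 37 C, CellTiter-Fluor was added and fluorescence read 1 hr later.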
# [15] = biological target: Nuclear receptor subfamily 1 group I member 2 (Homo sapiens) (UniProt O75469); experiment: Human pregnane X receptor (PXR) small molecule agonists, qHTS assay (AID 1346982); note: nearly all actives have a fitted effect of over 35% in size; note: potency is the fitted concentration of half-maximal effect
# Sequence of Nuclear receptor subfamily 1 group I member 2 (Homo sapiens) (O75469 whole entry, looked up): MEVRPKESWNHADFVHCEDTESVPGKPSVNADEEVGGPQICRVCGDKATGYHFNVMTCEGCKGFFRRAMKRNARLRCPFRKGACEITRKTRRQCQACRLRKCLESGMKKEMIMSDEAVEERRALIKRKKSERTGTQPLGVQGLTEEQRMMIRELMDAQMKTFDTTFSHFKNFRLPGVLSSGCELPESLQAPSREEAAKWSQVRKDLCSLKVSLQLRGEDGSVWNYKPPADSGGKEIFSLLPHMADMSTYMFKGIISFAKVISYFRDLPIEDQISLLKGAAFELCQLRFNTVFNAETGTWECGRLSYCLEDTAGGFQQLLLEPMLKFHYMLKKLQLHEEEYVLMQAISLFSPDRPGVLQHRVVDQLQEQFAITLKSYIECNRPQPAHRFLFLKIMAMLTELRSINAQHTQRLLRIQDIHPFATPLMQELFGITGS
# Outline: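 PXR-Luc HepG2 cells (CYP3A4 promoter-driven luciferase) were seeded in medium with 5% charcoal-stripped FBS, left 5 hr at 37 C, then exposed to compounds in DMSO for 24 hr. Luminescence was read after ONE-Glo addition.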
# [16] = biological target: Nuclear receptor subfamily 1 group I member 2 (Rattus norvegicus) (UniProt Q9R1A7); experiment: Rat pregnane X receptor (rPXR) activation by small molecules, qHTS assay (AID 1346983); details: rPXR luciferase reporter cells, One-Glo luminescence, 24 h; max activation: active compounds read high; note: nearly all actives have a fitted effect of over 20% in size; note: potency is the fitted concentration of half-maximal effect
# Sequence of Nuclear receptor subfamily 1 group I member 2 (Rattus norvegicus) (Q9R1A7 whole entry, looked up): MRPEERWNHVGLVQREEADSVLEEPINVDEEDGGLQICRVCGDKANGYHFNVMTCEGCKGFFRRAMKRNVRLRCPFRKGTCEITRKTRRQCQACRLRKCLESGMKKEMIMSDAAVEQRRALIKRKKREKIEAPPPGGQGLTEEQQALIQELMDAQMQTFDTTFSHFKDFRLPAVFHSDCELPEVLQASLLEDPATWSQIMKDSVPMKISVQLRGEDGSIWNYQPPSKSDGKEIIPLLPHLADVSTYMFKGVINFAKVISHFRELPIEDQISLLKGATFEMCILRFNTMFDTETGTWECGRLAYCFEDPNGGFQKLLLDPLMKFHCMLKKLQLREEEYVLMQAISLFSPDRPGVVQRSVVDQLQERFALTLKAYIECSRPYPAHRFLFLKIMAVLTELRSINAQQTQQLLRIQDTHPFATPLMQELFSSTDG
# Outline: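 Luminescent readout (One-Glo luciferase, 30 min room temperature) followed 24 hr compound treatment at 37 C of rPXR cells plated 2,000 per well and preincubated 5hr; qHTS format with compounds delivered in DMSO.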
# [17] = biological target: Acetylcholinesterase (Homo sapiens) (UniProt P22303); experiment: Acetylcholinesterase (AChE) small molecule antagonists: colormetric cell-based qHTS assay (AID 1347395; calls by dose curve; note: nearly all actives have a fitted effect of over 30% in size)
# Sequence of Acetylcholinesterase (Homo sapiens) (P22303 whole entry, looked up): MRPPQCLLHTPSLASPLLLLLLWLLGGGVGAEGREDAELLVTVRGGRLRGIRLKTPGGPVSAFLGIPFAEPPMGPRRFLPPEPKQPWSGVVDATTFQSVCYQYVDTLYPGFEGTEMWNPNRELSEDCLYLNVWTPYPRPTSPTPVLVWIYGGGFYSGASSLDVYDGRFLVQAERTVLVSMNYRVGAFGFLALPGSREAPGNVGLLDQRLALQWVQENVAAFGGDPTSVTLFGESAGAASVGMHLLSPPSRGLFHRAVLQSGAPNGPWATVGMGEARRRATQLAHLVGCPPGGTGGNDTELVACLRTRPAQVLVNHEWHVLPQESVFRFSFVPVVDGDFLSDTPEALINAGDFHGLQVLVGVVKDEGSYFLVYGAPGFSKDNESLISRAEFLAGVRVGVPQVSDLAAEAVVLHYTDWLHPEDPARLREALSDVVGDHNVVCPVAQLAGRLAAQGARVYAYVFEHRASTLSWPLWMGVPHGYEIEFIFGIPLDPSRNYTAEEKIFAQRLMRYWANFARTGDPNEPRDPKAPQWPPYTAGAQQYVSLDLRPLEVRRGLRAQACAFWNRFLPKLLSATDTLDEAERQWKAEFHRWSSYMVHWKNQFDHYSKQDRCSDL
# Outline: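 SH-SY5Y cells, plated overnight at 37 C, were exposed to compounds for 30 min at 37 C and 5% CO2. Acetylthiocholine plus DTNB was then added, and thiocholine from endogenous AChE was quantified colorimetrically after 90 min at 37 C.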
# [18] = qHTS assay to identify small molecule agonists of the estrogen receptor alpha (ER-alpha) signaling pathway in the presence of an antagonist - cell viability counter screen (AID 1259386);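 note: cells exposed to compounds for 22 h at 37 °C before the viability read; nearly all actives have a fitted effect of over 30% in size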; note: potency is the fitted concentration of half-maximal effect
# Outline: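 VM7Luc4E2 cells (endogenous full-length ER-alpha, 4×ERE-luciferase) were held 5 days in phenol red-free medium with 10% charcoal-stripped FBS, plated, then given 10.0nM ICI-182,780 and compounds at 15 concentrations for 22hr at 37C; viability read by CellTiter-Fluor fluorescence.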
# [19] = biological target: Nuclear receptor subfamily 1 group I member 2 (Homo sapiens) (UniProt O75469); experiment: CYP3A4 induction through human pregnane X receptor (PXR) by small molecules, qHTS assay (AID 1346984); note: nearly all actives have a fitted effect of over 40% in size; note: potency is the fitted concentration of half-maximal effect
# Outline: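 DPX-2 cells (HepG2 co-transfected with PXR and CYP3A4 promoter-luciferase) treated with compounds 24 h at 37C; luciferin-IPA CYP3A4 substrate 3uM final added for 3 h, then One-Glo; luminescence read. qHTS format.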
# [20] = biological target: Nuclear receptor subfamily 1 group I member 2 (Homo sapiens) (UniProt O75469); experiment: Human pregnane X receptor (PXR) activation by small molecules, qHTS assay (AID 1346985); note: nearly all actives have a fitted effect of over 40% in size; note: potency is the fitted concentration of half-maximal effect
# Outline: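 DPX-2 cells (HepG2 co-transfected with a PXR response element and a CYP3A4-promoter luciferase construct) were seeded at 2,000 per well, rested 5 hr at 37C, then exposed to DMSO-dissolved compounds for 24 hr. Activation was read as luciferase luminescence.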
compound,measurement,setting,value
CN1C[C@@H](NS(=O)(=O)N(C)C)C[C@@H]2c3cccc4c3c(cn4C)C[C@H]21,Potency,[1],inactive
same,Potency,[2],inactive
same,Potency,[3],inactive
same,Potency,[4],inactive
same,Potency,[5],inactive
same,outcome,[6],inactive
same,outcome,[7],inactive
same,outcome,[8],inactive
same,outcome,[9],inactive
same,Potency,[10],inactive
same,Potency,[11],inactive
same,Potency,[12],inactive
same,Potency,[13],inactive
same,Potency,[14],inactive
same,Potency,[15],23.7 µM (active)
same,Potency,[16],10 µM (active)
same,Potency,[17],inactive
ClCCCN1CCN(c2cccc(Cl)c2)CC1,Potency,[18],inactive
same,Potency,[3],inactive
same,Potency,[4],1.19 µM (active)
same,Potency,[5],inactive
same,outcome,[6],inactive
same,outcome,[7],inactive
same,outcome,[8],inactive
same,outcome,[9],inactive
same,Potency,[11],inactive
same,Potency,[12],inactive
same,Potency,[13],inactive
same,Potency,[14],inactive
same,Potency,[17],inactive
CCCCOP(=O)(O)OCCCC,Potency,[1],inactive
same,Potency,[2],inactive
same,Potency,[3],inactive
same,Potency,[4],inactive
same,Potency,[5],inactive
same,outcome,[6],inactive
same,outcome,[7],inactive
same,outcome,[8],inactive
same,outcome,[9],inactive
same,Potency,[10],inactive
same,Potency,[11],inactive
same,Potency,[12],inactive
same,Potency,[13],inactive
same,Potency,[14],inactive
same,Potency,[15],inactive
same,Potency,[17],inactive
N#CC(CCc1ccc(Cl)cc1)(Cn1cncn1)c1ccccc1 (stereo not drawn),Potency,[18],61.1 µM (active)
same,Potency,[3],30.6 µM (active)
same,Potency,[5],54.9 µM (active)
same,Potency,[12],43.3 µM (active)
same,Potency,[13],inactive
same,Potency,[14],48.6 µM (active)
same,Potency,[17],inactive
CCOC(=O)C1(c2ccccc2)CCN(CCc2ccc(N)cc2)CC1,Potency,[1],inactive
same,Potency,[2],inactive
same,Potency,[3],inactive
same,Potency,[5],inactive
same,outcome,[6],inactive
same,outcome,[7],inactive
same,Potency,[11],inactive
same,Potency,[12],inactive
same,Potency,[13],inactive
same,Potency,[14],inactive
same,Potency,[15],3.76 µM (active)
same,Potency,[17],inactive
CCN(CC)CCOC(=O)C(C)(c1ccccc1)c1ccccc1,Potency,[1],inactive
same,Potency,[2],inactive
same,Potency,[3],inactive
same,Potency,[4],inactive
same,Potency,[5],inactive
same,outcome,[6],inactive
same,outcome,[7],inactive
same,outcome,[8],inactive
same,outcome,[9],inactive
same,Potency,[11],inactive
same,Potency,[12],inactive
same,Potency,[13],inactive
same,Potency,[14],inactive
same,max activation,[16],7.07%
same,Potency,[19],7.94 µM (active)
same,Potency,[20],8.91 µM (active)
same,Potency,[17],inactive
CC(C(=O)c1ccccc1)N(C)C (stereo not drawn),Potency,[1],inactive
same,Potency,[2],inactive
same,Potency,[3],inactive
same,Potency,[5],inactive
same,outcome,[6],inactive
same,outcome,[7],inactive
same,Potency,[10],inactive
same,Potency,[11],inactive
same,Potency,[12],inactive
same,Potency,[13],inactive
same,Potency,[14],inactive
same,Potency,[15],inactive
same,Potency,[17],inactive
Cc1cnc[nH]1,Potency,[1],inactive
same,Potency,[2],inactive
same,Potency,[3],inactive
same,Potency,[4],inactive
same,outcome,[6],inactive
same,outcome,[7],inactive
same,outcome,[8],inactive
same,Potency,[11],inactive
same,Potency,[12],inactive
same,Potency,[13],inactive
same,Potency,[14],inactive
same,Potency,[15],inactive
same,Potency,[17],inactive
O=[N+]([O-])c1cccc2c([N+](=O)[O-])cccc12,Potency,[18],inactive
same,Potency,[5],inactive
same,outcome,[6],inactive
same,outcome,[7],inactive
same,outcome,[9],inactive
same,Potency,[10],inactive
same,Potency,[11],inactive
same,Potency,[13],inactive
same,Potency,[14],inactive
same,Potency,[15],inactive
same,Potency,[17],inactive
CC(C)(C)NCC(O)c1cc(Cl)c(N)c(Cl)c1 (stereo not drawn),Potency,[1],inactive
same,Potency,[2],inactive
same,Potency,[3],inactive
same,Potency,[4],inactive
same,Potency,[5],inactive
same,outcome,[6],inactive
same,outcome,[7],inactive
same,Potency,[11],inactive
same,Potency,[12],inactive
same,Potency,[13],inactive
same,max activation,[16],-2.23%
same,Potency,[19],inactive
same,Potency,[20],inactive
same,Potency,[17],inactive
